Screening data (PubChem)
Bim-Mcl-1: human Bim-Mcl-1 interaction inhibition. Bead-based flow cytometry, Bim peptide-Mcl-1 binding. inhibition, % at 10 µM. actives 0.1% (n = 190,000). Q07820; in the data active = inhibition above about 40%;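 also: 0% = no compound tracer wells and 100% = peptide blocker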
Target sequence (Q07820 whole entry, looked up): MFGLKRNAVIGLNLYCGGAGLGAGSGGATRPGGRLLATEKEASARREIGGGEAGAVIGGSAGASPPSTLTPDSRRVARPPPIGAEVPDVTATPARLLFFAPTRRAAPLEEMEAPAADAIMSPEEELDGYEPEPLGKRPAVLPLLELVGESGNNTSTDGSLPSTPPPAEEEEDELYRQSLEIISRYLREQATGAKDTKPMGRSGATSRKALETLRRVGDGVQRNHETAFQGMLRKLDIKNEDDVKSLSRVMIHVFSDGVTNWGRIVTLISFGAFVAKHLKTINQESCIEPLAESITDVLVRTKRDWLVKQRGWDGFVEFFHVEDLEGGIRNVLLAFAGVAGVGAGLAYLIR
eIF4E-4G inh: inhibitors of eIF4E and eIF4G interaction in translation initiation | inhibition, % at 21.7 µM | TR-FRET eIF4E-eIF4GI(517-606) binding, 2 h | actives 0.37% (n = 220,000) | P63073+Q04637;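 also: 0% = full FRET control wells and 100% = background wells lacking eIF4GI fragment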
NCF1 inh: p47phox (human) inhibition. P14598. p47phox/p22phox peptide binding, fluorescence polarization, 2 h. inhibition, % at 24.7 µM. actives 0.53% (n = 220,000);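 also: 0% = p47phox with labelled peptide and 100% = labelled peptide alone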
Mcl1-Bid inh: disrupts binding of human Mcl-1 to Bid peptide | Q07820 | TR-FRET Mcl-1/Bid-Dy647 peptide binding, 1536-well | inhibition, % at 21.7 µM | actives 0.97% (n = 220,000) | AID 1021;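 active = compounds that cut the binding signal by more than half at the single screening dose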;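 also: His-tagged Mcl-1 with europium anti-His antibody binding Bid BH3 peptide; 0% = Mcl-1 plus peptide wells and 100% = peptide-only wells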
Mcl1-Noxa inh: disrupts binding of human Mcl-1 to Noxa peptide; AID 1022; actives 1.5% (n = 220,000); TR-FRET Mcl-1/Noxa peptide binding, 2 h; inhibition, % at 21.7 µM;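 active = compounds that cut the protein-peptide binding signal by more than 50% relative to plate controls in a single-dose test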;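 also: His-tagged Mcl-1 with rhodamine Noxa BH3 peptide and terbium anti-His antibody; 0% = Mcl-1 plus Noxa peptide wells and 100% = peptide-only wells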
14-3-3 Bad inh: disrupts binding of bovine 14-3-3 zeta to phospho-Bad peptide; P63103; TR-FRET 14-3-3zeta/Dy647-pBad peptide displacement, 1 h; inhibition, % at 21.7 µM; actives 0.71% (n = 220,000); AID 781;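 active = inhibition above about 70%, limit read from the data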;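 also: 0% = full 14-3-3 plus peptide FRET controls and 100% = background without 14-3-3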
* hit, by the source's call; · = not tested or not shown; [ ] = remark or other dose. Compounds with a hit are over-represented: about 3.3% of the library has one in this group of screens.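 The calls were made as follows, unless noted: active = inhibition above about 30% (limit read from the data); inactive = the rest.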

SMILES	Bim-Mcl-1	eIF4E-4G inh	NCF1 inh	Mcl1-Bid inh	Mcl1-Noxa inh	14-3-3 Bad inh
COc1ccccc1NC1=C(NC(C)=O)C(=O)c2ccccc2C1=O	8.0	1.9	-1.6	-39.0	77.9*	-8.7
Cc1nc(NCCc2cnc[nH]2)c2oc3ccccc3c2n1	0.0	·	·	·	·	·
c1ccc2c(c1)ccc1ncccc12	-2.0	0.2	-6.5	-12.2	15.5	-7.3
CCCCC[C@H](O)/C=C/[C@@H]1[C@@H](C/C=C\CCCC(=O)OC)[C@@H](O)C[C@H]1O	0.0	88.2*	1.8	98.4*	42.6	90.9*
c1csc(CN2CCOCC2)c1	2.0	2.4	-1.2	20.9	18.5	82.8*
CCN1CCN(CC(=O)Nc2cc(C(F)(F)F)ccc2OCCOC)CC1	·	-13.1	-8.1	11.9	12.8	19.3
CN1CCN(c2ccc([N+](=O)[O-])cc2NC(=O)c2ccccc2)CC1	0.0	-5.8	-3.3	-32.3	12.9	77.0*
CC1(C)CC(N=C2C([N+](=O)[O-])=CC=C3C2=NC2(CCCCC2)N3O)CC(C)(C)N1	·	4.1	6.6	-27.1	34.6	-5.1
CCN(C(C)=O)c1ccc(Oc2nc(OC)cc(OC)n2)cc1	0.0	1.4	-13.3	-32.0	-7.0	-5.7
O=C(NCCCn1ccnc1)C(=O)NC1CCCCC1	-1.0	-2.5	-5.4	-1.5	10.7	6.6
Cc1cccc(N=Cc2[nH]c3ccc(Br)c(Cl)c3c2O)c1	-3.0	17.1	-29.8	23.9	62.0*	49.0
COc1cccc(N=c2oc3ccccc3cc2-c2nc3ccccc3[nH]2)c1	-2.0	-46.9	2.1	56.4*	14.4	54.7
COc1ccc(CCNC(=O)CCC(=O)Nc2ccc3nc(N4CCN(C)CC4)cc(C)c3c2)cc1OC	0.0	2.5	-3.7	-10.1	18.5	-8.6
FC(F)(F)c1cccc(N2CCN(CC3CC4C=CC3C4)CC2)c1 (centres undefined)	1.0	16.6	-1.9	25.0	14.4	83.0*
COc1ccc(CCNc2ncnc3c2oc2ccccc23)cc1OC	-2.0	0.1	-5.6	-14.6	33.9	84.7*
Cc1ccc(C(=O)NCCCn2ccnc2)o1	-2.0	4.0	-5.2	61.8*	42.2	-0.1
COc1ccc(NC(=O)CSc2nc(C)cs2)c(OC)c1	6.0	-2.4	-5.5	-10.1	4.4	-1.0
Nc1[nH]n(-c2ccccc2)c(=O)c1N=Nc1ccccc1[N+](=O)[O-]	3.0	-24.1	-5.2	39.6	59.7*	11.9
CC(C)Cc1ccc(/C(=N/O)C(=O)O)s1	-2.0	0.3	58.5*	-28.7	-3.3	3.3
O=C(/C=C/c1cn(-c2ccccc2)nc1-c1cccnc1)NCCN1CCOCC1	0.0	-3.7	0.5	-19.6	-5.4	85.1*
Cc1onc(-c2ccccc2)c1C(=O)Nc1ccon1	0.0	-2.1	36.5*	-20.4	-5.5	11.3
C(=N\Nc1nc2ccccc2[nH]1)/C1CCCCC1	1.0	-4.0	-7.8	-59.0	-21.9	-20.8
COc1ccc(/C=N/NC(=O)c2ccccc2O)cc1Cn1cc([N+](=O)[O-])cn1	·	2.3	-20.0	-70.5	25.8	-5.1
CN(C)c1ccc(N/C(N)=N/c2nc(C(F)(F)F)cc(C(F)(F)F)n2)cc1	1.0	13.5	0.7	-51.0	60.5*	-14.2
CC(=O)Nc1ccc(OCCCNC(=O)c2c(-c3ccccc3)noc2C)cc1	·	35.3*	-9.6	-5.1	2.9	-14.2
SMILES	Bim-Mcl-1	eIF4E-4G inh	NCF1 inh	Mcl1-Bid inh	Mcl1-Noxa inh	14-3-3 Bad inh
NC(=O)c1sc2nc3c(c(-c4ccco4)c2c1N)CCC3	10.0	4.6	-13.2	-25.6	25.2	13.4
Cc1ccccc1OCC(=O)Nc1ccccc1N1CCOCC1	-5.0	0.8	-2.9	-7.2	-0.6	4.1
O=C(NCC(=O)N1CCN(c2ncccn2)CC1)c1cccs1	0.0	6.8	3.3	-9.5	-0.8	-3.1
Cc1cc(C)c(OCCNC(=O)c2ccccc2Sc2ccccc2C#N)c(C)c1	-2.0	3.9	-7.8	-11.6	-5.9	-2.9
O=C(O)CCCC(=O)NCc1c(Cl)cccc1Sc1ccc(Cl)cc1	·	2.7	33.7*	10.4	0.0	-3.7
NC[C@@H]1O[C@H](O[C@H]2[C@@H](O)[C@H](O[C@@H]3[C@@H](O)[C@H](N)C[C@H](N)[C@H]3O[C@H]3O[C@H](CO)[C@@H](O)[C@H](O)[C@H]3N)O[C@@H]2CO)[C@H](N)[C@@H](O)[C@@H]1O	-1.0	1.8	-0.6	-4.3	-8.8	-2.8
O=C(Cc1cccs1)N/N=C/C=C/c1ccco1	-3.0	2.5	-2.5	-30.4	70.3*	-2.2
CC(C)Cn1ccc(=O)n(CC(C)C)c1=O	-10.0	-3.9	4.3	55.3*	-4.6	13.8
